Measured values as given in the supplement of paper PMC8728848.
Shown is part of a subset that was picked to be rich in the strongest signals.

Legend:
Test in all cases: glycan array binding signal (z-score within array); higher = stronger binding
Conditions in all cases: glycan notation: IUPAC condensed, linker removed
[1] = target: Fuc(a1-2)Gal(b1-3)GalNAc(b1-3)Gal(b1-4)Glc
In short: (§1)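 The binding signal is a Z-score computed within each array and averaged over linkers. Arrays of the same protein sequence at different concentrations or buffers were also averaged together. Data originate from 3228 arrays in the Consortium for Functional Glycomics database, kept only where the protein sequence was available.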

[2] = target: Fuc(a1-2)[Gal(a1-4)]Gal(b1-4)GalNAc
In short: as §1

[3] = target: Fuc(a1-2)[GalNAc(a1-3)]Gal(b1-4)Glc
In short: as §1

[4] = target: Fuc(a1-3)GlcNAc
In short: as §1

[5] = target: Gal(b1-3)[Fuc(a1-4)]GlcNAc(b1-3)Gal(b1-4)[Fuc(a1-3)]GlcNAc
In short: as §1

[6] = target: Gal(b1-4)GlcNAc(b1-2)Man(a1-3)[Gal(b1-4)GlcNAc(b1-2)Man(a1-6)]Man(b1-4)GlcNAc(b1-4)GlcNAc
In short: as §1

[7] = target: Gal3S(b1-4)Glc6S
In short: as §1

[8] = target: Gal3S6S(b1-4)GlcNAc
In short: as §1

[9] = target: Gal3S6S(b1-4)GlcNAc6S
In short: as §1

[10] = target: Gal6S(b1-4)Glc6S
In short: as §1

[11] = target: GlcNAc(b1-3)Gal
In short: as §1

[12] = target: GlcNAc(b1-4)Gal(b1-4)GlcNAc
In short: as §1

[13] = target: Man(a1-2)Man(a1-3)[Man(a1-6)]Man(a1-6)[Man(a1-2)Man(a1-3)]Man(b1-4)GlcNAc(b1-4)GlcNAc
In short: as §1

[14] = target: Man(b1-4)GlcNAc
In short: as §1

[15] = target: Neu5Ac(a2-3)Gal(b1-3)GlcNAc
In short: as §1

[16] = target: Neu5Ac(a2-3)Gal(b1-3)GlcNAc(b1-3)Gal(b1-4)GlcNAc
In short: as §1

[17] = target: Neu5Ac(a2-3)Gal(b1-4)[Fuc(a1-3)]GlcNAc
In short: as §1

[18] = target: Neu5Ac(a2-3)Gal(b1-4)[Fuc(a1-3)]GlcNAc(b1-3)Gal
In short: as §1

[19] = target: Neu5Ac(a2-6)Gal(b1-4)GlcNAc
In short: as §1

[20] = target: Neu5Gc(a2-6)Gal(b1-4)GlcNAc
In short: as §1

B1: FBG5 (Homo sapiens), Q8NI29 (protein)
chain: MGASVSRGRAARVPAPEPEPEEALDLSQLPPELLLVVLSHVPPRTLLGRCRQVCRGWRALVDGQALWLLILARDHGATGRALLHLARSCQSPARNARPCPLGRFCARRPIGRNLIRNPCGQEGLRKWMVQHGGDGWVVEENRTTVPGAPSQTCFVTSFSWCCKKQVLDLEEEGLWPELLDSGRIEICVSDWWGARHDSGCMYRLLVQLLDANQTVLDKFSAVPDPIPQWNNNACLHVTHVFSNIKMGVRFVSFEHRGQDTQFWAGHYGARVTNSSVIVRVRLS
- glycan array binding signal (z-score) [1]: -0.166
- glycan array binding signal (z-score) [2]: -0.19
- glycan array binding signal (z-score) [3]: 0.967
- glycan array binding signal (z-score) [4]: 0.417
- glycan array binding signal (z-score) [5]: -0.217
- glycan array binding signal (z-score) [6]: -0.102
- glycan array binding signal (z-score) [7]: 0.206
- glycan array binding signal (z-score) [8]: -0.009
- glycan array binding signal (z-score) [9]: 2.32
- glycan array binding signal (z-score) [10]: 0.548
- glycan array binding signal (z-score) [11]: -0.119
- glycan array binding signal (z-score) [12]: -0.095
- glycan array binding signal (z-score) [13]: -0.112
- glycan array binding signal (z-score) [14]: -0.205
- glycan array binding signal (z-score) [15]: -0.161
- glycan array binding signal (z-score) [16]: -0.162
- glycan array binding signal (z-score) [17]: -0.231
- glycan array binding signal (z-score) [18]: -0.244
- glycan array binding signal (z-score) [19]: -0.219
- glycan array binding signal (z-score) [20]: -0.248
